T cruzi growth-1: inhibitors of T. cruzi proliferation. AID 624255. inhibition, % at 8.34 µM. 77,000 tested, 5.9% active. T. cruzi beta-gal in NIH3T3, GalScreen luminescence, 90 h;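 active means mean inhibition above about 93%, with at least 55% of replicates each passing it, limit read from the data, passing the limit was not always enough; inconclusive means only one of those two conditions holds; inactive means neither condition holds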
Pf Dd2 growth: blocks growth of Plasmodium falciparum Dd2 parasites. activity change, % at 10 µM. P. falciparum Dd2 growth, SYBR Green, 72 h; hits give low values. 94,000 tested, 2.3% active; in the data active means activity change below about -80%; inconclusive means no clear call, values can overlap the other calls
C diff HTS: inhibitors of Clostridium difficile growth. 86,000 tested, 0.25% active. Clostridium difficile clinical isolate growth, OD600, 24 h; hits give low values. growth activity, negative = inhibition, % at 16 µg/mL (by protocol);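 active means mean growth activity at or below -80% and every replicate also at or below -80%; inconclusive means mean at or below -80% but some replicate above -80%; inactive means mean growth activity above -80%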;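 further: 0% = DMSO wells and -100% = levofloxacin 16 µg/mL wells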
T cruzi growth-2: inhibitors of T. cruzi proliferation | T. cruzi beta-gal in NIH3T3, GalScreen luminescence, 90 h | 5,600 tested, 72% active | shares compounds with T cruzi growth-1 | inhibition, % at 8.35 µM;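 active means mean replicate inhibition above about 95% and at least 55% of replicates individually reaching it, limit read from the data; inconclusive means only one of the two criteria is met; inactive means neither criterion is met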
T cruzi growth-3: Trypanosoma cruzi proliferation inhibition; shares compounds with T cruzi growth-1; T. cruzi beta-gal in NIH3T3, GalScreen luminescence, 90 h; inhibition, % at 2.09 µM; 5,600 tested, 21% active; AID 651740;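 active means mean inhibition above about 95%, with at least 55% of replicates also reaching it, limit read from the data; inconclusive means meets just one of the two conditions; inactive means meets neither condition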;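 further: plate controls were neutral control median for no effect and positive control median for full effect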
3T3 cytotox: cytotoxicity in mouse NIH/3T3 fibroblasts. shares compounds with T cruzi growth-1. AID 651742. 5,600 tested, 14% active. cytotoxicity (signal decrease), % at 8.35 µM. NIH/3T3 viability, CellTiter-Glo ATP luminescence, 90 h;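 active means mean signal decrease across replicates above about 35% based on untreated-well scatter, with enough replicates individually passing, limit read from the data; inconclusive means no rule stated though some were filed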;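 further: 0% = median of neutral control wells and 100% = median of positive control wells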
NIH3T3 tox 2: kills mouse NIH/3T3 fibroblasts. shares compounds with T cruzi growth-1. NIH/3T3 viability, CellTiter-Glo ATP luminescence, 90 h. inhibition, % at 24.9 µM. 5,600 tested, 56% active;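 active means mean loss of cell viability signal at or above a set limit, and enough replicates individually reaching it; inconclusive means meets only the mean limit or only the replicate share; inactive means meets neither condition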;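 further: 0% = median of neutral control wells and 100% = median of positive control wells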
An asterisk follows results filed as active; ? = inconclusive; . = no result shown. Sampled rows, rich in hits. Any-hit rate of the full collection: about 6.7%.

SMILES | T cruzi growth-1 | Pf Dd2 growth | C diff HTS | T cruzi growth-2 | T cruzi growth-3 | 3T3 cytotox | NIH3T3 tox 2
COc1ccc2c3c([nH]c2c1)[C@H](CO)N(C)CC31CN(S(=O)(=O)c2ccc(C)cc2)C1 | . | -35 | -14 | . | . | . | .
OC[C@@H]1[C@@H](c2ccc(-c3ccc(F)cc3)cc2)[C@H]2CN(Cc3cccnc3)CCCCN12 | 113* | -45 | -2 | 53 | 20 | 28 | 102*
C[C@@H]1CCCCO[C@H](CN(C)S(=O)(=O)c2ccccc2)[C@H](C)CN([C@@H](C)CO)C(=O)c2cc(NS(=O)(=O)c3ccc(F)cc3)ccc2O1 | 20 | -32 | -11 | . | . | . | .
COCC(=O)N1CC[C@H]2[C@@H]1c1cc(-c3ccccc3)ccc1N(C)[C@H]2CO | 71 | 22 | 2 | . | . | . | .
C/C=C/c1ccc2c(c1)O[C@H](CN(C)Cc1ccccc1)[C@@H](C)CN([C@@H](C)CO)S2(=O)=O | 117* | -2 | 8 | 100* | 104* | 14 | 104*
C[C@@H]1CN([C@@H](C)CO)C(=O)c2cc(C#Cc3ccccc3F)cnc2O[C@H]1CN(C)S(=O)(=O)c1ccccc1 | 121* | -27 | -3 | 110* | 76 | 19 | 25*
C[C@@H]1CN([C@H](C)CO)C(=O)c2cc(NC(=O)CCCCCC(=O)Nc3ccccc3N)ccc2O[C@@H]1CN(C)Cc1ccc(Cl)c(Cl)c1 | 78 | -47 | . | . | . | . | .
C[C@H](CO)N1C[C@H](C)[C@H](CN(C)Cc2ccc(Cl)c(Cl)c2)Oc2c(NC(=O)Nc3ccc(C(F)(F)F)cc3)cccc2C1=O | 128* | -12 | 52 | 105* | 101* | 7 | 98*
COc1cccc(CN2[C@@H]3CNC[C@H]2C3c2ccc(-c3cccnc3)cc2)c1 (some centres undefined) | . | -18 | 2 | . | . | . | .
C[C@@H]1CN([C@@H](C)CO)C(=O)c2cc(NS(=O)(=O)c3ccc(Cl)cc3)ccc2O[C@@H](C)CCCCO[C@H]1CN(C)CC1CC1 | 106* | -74 | -4 | 107* | 82 | 16 | 15
C[C@@H]1CN([C@@H](C)CO)C(=O)c2cccc(NC(=O)c3nc4ccccc4s3)c2O[C@H]1CN(C)Cc1ccc(-c2ccccc2)cc1 | 52 | -75 | 5 | . | . | . | .
C[C@@H]1CN([C@H](C)CO)C(=O)c2cc(-c3cccc(F)c3)cnc2O[C@H]1CN(C)C(=O)C1CCCCC1 | 74 | -26 | -2 | . | . | . | .
CN1c2ccc(-c3ccc(C#N)cc3)cc2[C@@H]2[C@@H](CCN2C(=O)Nc2ccccc2F)[C@@H]1CO | 84 | 15 | -12 | . | . | . | .
COc1ccc(NC(=O)Nc2ccc3c(c2)CC(=O)N([C@@H](C)CO)C[C@@H](C)[C@H](CN(C)CC2CC2)O3)cc1 | 26 | -41 | -3 | . | . | . | .
COc1ccc(S(=O)(=O)N(C)C[C@@H]2Oc3cc(Br)ccc3S(=O)(=O)N([C@H](C)CO)C[C@@H]2C)cc1 | ? | -37 | 7 | 101* | 39 | 15 | 61*
COc1ccccc1S(=O)(=O)N1CC[C@@H]2[C@H]1c1cc(-c3ccccc3F)ccc1N[C@@H]2CO | 102* | 21 | -1 | 97* | 86 | 26 | 8
CCC(=O)N(C)C[C@H]1Oc2cc(C#CCN(C)C)ccc2S(=O)(=O)N([C@H](C)CO)C[C@@H]1C | 102* | 7 | 1 | 97* | 91 | -11 | -1
CO[C@@H](CN(C)Cc1cc(F)ccc1F)[C@@H](C)CN(C(=O)Nc1ccc(F)cc1)[C@@H](C)CO | -26 | -28 | . | . | . | . | .
COc1ccc(CN(C)C[C@@H]2OCCCC[C@H](C)Oc3ccc(NC(=O)NC(C)C)cc3C(=O)N([C@@H](C)CO)C[C@@H]2C)cc1 | 28 | 3 | -2 | . | . | . | .
Cc1cc(C(=O)Nc2cccc3c2O[C@H](CN(C)Cc2ccc(Oc4ccccc4)cc2)[C@H](C)CN([C@@H](C)CO)C3=O)n(C)n1 | -30 | -13 | -6 | . | . | . | .
CO[C@@H]1CN(C)C(=O)c2ccc(NC(C)=O)cc2OC[C@H](C)N(C(=O)C2CCOCC2)C[C@@H]1C | -25 | -9 | . | . | . | . | .
O=C(c1cccc(F)c1)N1CCCCN2[C@H](CO)[C@H](c3ccc(-c4ccccc4)cc3)[C@H]2C1 | 103* | -30 | 15 | 109* | 22 | 5 | 88*
C[C@H](O)C#Cc1ccc2c(c1)O[C@H](CN(C)C(=O)Nc1ccccc1)[C@@H](C)CN([C@@H](C)CO)S2(=O)=O | 70 | -35 | 0 | . | . | . | .
N#C[C@@H]1[C@@H](c2ccc(C#CC3CCCCC3)cc2)[C@@H](CO)N1C(=O)Cc1ccccn1 | 77 | -62 | -8 | . | . | . | .
CO[C@@H]1CC[C@@H]2CCOc3c(C#N)cccc3C(=O)N(C)[C@H](C)C(=O)N(C)C[C@@H]1O2 | 26 | 16 | . | . | . | . | .
SMILES | T cruzi growth-1 | Pf Dd2 growth | C diff HTS | T cruzi growth-2 | T cruzi growth-3 | 3T3 cytotox | NIH3T3 tox 2
COc1ccc2c3c([nH]c2c1)[C@H](CO)N(Cc1ccc(F)cc1)CC31CCN(C)CC1 | . | -75 | 6 | . | . | . | .
C[C@@H]1CCCCO[C@H](CN(C)Cc2ccc(Cl)c(Cl)c2)[C@@H](C)CN([C@H](C)CO)C(=O)c2cc(NC(=O)Nc3cccc4ccccc34)ccc2O1 | ? | 1 | 0 | 111* | 75 | -1 | -12
CN1c2ccc(-c3cccc(C#N)c3)cc2[C@@H]2[C@@H](CCN2C(=O)Nc2cc(F)ccc2F)[C@@H]1CO | ? | -23 | 6 | 100* | 93 | 22 | 13
CCCC(=O)Nc1ccc2c(c1)C(=O)N(C)[C@H]1CC[C@@H](CC(=O)NCC3CC3)O[C@H]1CO2 | 10 | 16 | -2 | . | . | . | .
COc1ccc(CN(C)C[C@H]2OCCCC[C@@H](C)Oc3ccc(NC(=O)C4CCCCC4)cc3C(=O)N([C@H](C)CO)C[C@H]2C)cc1 | 104* | -66 | . | 102* | 60 | 15 | 96*
C[C@H](CO)N1C[C@H](C)[C@H](CN(C)C(=O)c2ccccc2)OCCCC[C@H](C)Oc2ccc(NC(=O)CCCCCC(=O)Nc3ccccc3N)cc2C1=O | 100* | -29 | -1 | 108* | ? | -7 | -39
COc1ccccc1CNC(=O)C[C@@H]1CC[C@H]2[C@@H](COC[C@H](O)CN2Cc2ccc3c(c2)OCO3)O1 | 101* | -7 | 88 | 76 | 28 | 12 | 7
C[C@@H]1CN([C@H](C)CO)C(=O)c2cc(C3=CCCCC3)cnc2O[C@@H]1CN(C)C(=O)c1cccnc1 | . | 8 | 3 | . | . | . | .
Cc1ccc(S(=O)(=O)Nc2cccc3c2O[C@@H](CN(C)C)[C@H](C)CN([C@H](C)CO)C3=O)cc1 | 35 | -15 | 2 | . | . | . | .
C[C@H](CO)N1C[C@H](C)[C@@H](CN(C)C(=O)Cc2ccccn2)Oc2ncc(C#CC3CCCCC3)cc2C1=O | . | -12 | -12 | . | . | . | .
C[C@H](CO)N1C[C@H](C)[C@H](CN(C)C(=O)[C@H](Cc2ccccc2)N(C)C)OCc2ccccc2-c2c(n(C)c3ccccc23)C1=O | ? | -17 | 6 | 88 | 35 | 16 | ?
CCC(=O)N1CCCCN2[C@H](CO)[C@@H](c3ccc(C#Cc4ccccc4F)cc3)[C@H]2C1 | 112* | -23 | -9 | 102* | 47 | 34 | 104*

Screens (PubChem BioAssay)
